Screening results from PubChem.
A selection: hits, their analogues and other compounds. The true share with any hit is near 0.51%.
phage Ecoli inh: E. coli growth loss with phage present; actives 0.26% (n = 360,000); growth absorbance; inhibition, % at 11.9 µM; in the data active = inhibition above about 11%
E coli growth-1: reduces bacterial viability in AddAB counter-screen | E. coli V3065 growth, OD600 absorbance, 18 h | inhibition, % at 11.9 µM | actives 0.27% (n = 330,000) | AID 449728;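 active = inhibition above the campaign's mean inhibition across all tested compounds plus 3 SD, cut at about 9.9% in these data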;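 note: uninfected addAB+ strain grown without phage in ampicillin broth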
Tat export inh: blocks Tat-dependent protein export in E. coli | E. coli MC4100 TorA-mCherry Tat export, fluorescence | inhibition, % at 10 µM | actives 0.036% (n = 340,000);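 active = mean replicate inhibition at least 50% and at least half of replicates individually reaching 50%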;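 note: exported cargo escapes ClpAP degradation while cytoplasmic cargo is degraded and loses fluorescence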
AddAB inh: less growth of phage-infected E. coli with AddAB | E. coli expressing H. pylori AddAB, absorbance growth | inhibition, % at 11.9 µM | actives 0.29% (n = 330,000); in the data active = inhibition above about 12%
E coli growth-2: blocks Escherichia coli growth; OD600, 23 h; active compounds read low; AID 1053175; OD600 absorbance (test concentration not listed); actives 0.21% (n = 330,000);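 active = OD600 absorbance below the run mean of sample wells minus 3.6 SD, in any replicate, cut at about 0.56 in these data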
AddAB confirm: growth loss of T4-infected E. coli expressing H. pylori AddAB, confirmed; AID 488942; actives 64% (n = 880); inhibition, % at 11.9 µM; shares compounds with AddAB inh; E. coli V3065 expressing H. pylori AddAB, T4 phage, OD; T4 phage with gene 2 nonsense mutations;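 active = mean inhibition above a set limit taken from the earlier primary screen, cut at about 13% in these data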;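 note: higher means less bacterial growth since AddAB block lets phage replicate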
RecBCD counter: counter-screen: growth loss of RecBCD+ E. coli with mutant T4 phage. shares compounds with AddAB inh. E. coli V66 + mutant T4 phage, OD growth. inhibition, % at 11.9 µM. actives 73% (n = 880). AID 488955;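 active = mean inhibition above the mean of solvent-only control wells plus 3 SD, cut at about 4% in these data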;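 note: optical density read after an 18 h incubation at 37 °C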
bact viab count: counter-screen for AddAB inhibitors: inhibitors of bacterial viability | shares compounds with AddAB inh | absorbance (AddAB counterscreen) | inhibition, % at 11.9 µM | actives 35% (n = 880) | AID 488956; in the data active = inhibition above about 25%
RecBCD conf: confirmation: growth loss of phage-infected RecBCD+ E. coli (RecBCD inhibitor screen); inhibition, % at 11.9 µM; shares compounds with phage Ecoli inh; actives 45% (n = 890); E. coli V66 + T4 2- phage, growth OD;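 active = mean inhibition over triplicates exceeding the hit threshold derived in the original primary screen, cut at about 11% in these data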
Ecoli viability: inhibits E. coli viability, flagging RecBCD hits as nonselective; shares compounds with phage Ecoli inh; absorbance (OD) growth; inhibition, % at 11.9 µM; actives 29% (n = 890); in the data active = inhibition above about 20%;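 note: E. coli strain V66 grown with compound alone and no phage infection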
AddAB phage OD: growth loss of phage-infected AddAB E. coli, RecBCD counter-screen; inhibition, % at 11.9 µM; E. coli expressing H. pylori AddAB + T4 phage, OD growth; gene 2 mutant T4, recBCD-deleted host; shares compounds with phage Ecoli inh; actives 45% (n = 890);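 active = mean inhibition above the solvent-only control wells' mean plus 3 SD, cut at about 22% in these data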;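 note: higher means less bacterial growth from phage killing when AddAB is blocked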
Of the large screens only hits and unclear results are named; the others gave an inactive call (follow-up assays come after a bar, where shown).

O=C(CCC1CCCC1)NNC(=O)c1cc2ccccc2cc1O	phage Ecoli inh 16, AddAB inh 18 | AddAB confirm 14 | RecBCD counter 14 | bact viab count inactive | RecBCD conf inactive | Ecoli viability inactive | AddAB phage OD inactive
c1ccc(CC2=NCCN2)cc1	Tat export inh inconclusive
CCC(=O)NC(c1ccc(C)cc1)c1cc([N+](=O)[O-])c2cccnc2c1O (stereo not given)	none
CCc1nnc(NS(=O)(=O)c2ccc(N=Cc3c(C)[nH]n(-c4ccc(C)c(C)c4)c3=O)cc2)s1	phage Ecoli inh 11, E coli growth-1 12, AddAB inh 16 (no result: E coli growth-2) | AddAB confirm inactive | RecBCD counter 4.5 | bact viab count inactive | RecBCD conf inactive | Ecoli viability inactive | AddAB phage OD 23
Cc1cccc(NC(=O)NNC(=O)c2cc3ccccc3cc2O)c1C	phage Ecoli inh 12, E coli growth-1 12, AddAB inh 13 (no result: E coli growth-2) | AddAB confirm inactive | RecBCD counter 12 | bact viab count inactive | RecBCD conf inactive | Ecoli viability inactive | AddAB phage OD inactive
COC(=O)C(C)NC(=O)C=Cc1ccc(OC)cc1 (stereo not given)	none (no result: phage Ecoli inh, E coli growth-1, Tat export inh, AddAB inh)
COc1ccc(OCC(O)CN(C)C(=O)C=Cc2cccc([N+](=O)[O-])c2)cc1 (stereo not given)	none (no result: phage Ecoli inh, E coli growth-1, Tat export inh, AddAB inh)
CN(C)C(=O)/C(=C\c1ccc(-c2cccc([N+](=O)[O-])c2)o1)NC(=O)c1ccccc1	none
Nc1ccc(S(=O)(=O)Nc2ccc(Cl)nn2)cc1	phage Ecoli inh 16.0, E coli growth-1 12.1, AddAB inh 19.5 | AddAB confirm 19.4 | RecBCD counter 11.1 | bact viab count 29.9 | RecBCD conf 11.6 | Ecoli viability inactive | AddAB phage OD 39.3
COc1ccc(OCC(O)CNC(=O)c2ccc(Br)cc2)cc1 (stereo not given)	none
CO[C@H]1/C=C/O[C@@]2(C)Oc3c(C)c(O)c4c(O)c(c(C=NN5CCN(C)CC5)c(O)c4c3C2=O)NC(=O)/C(C)=C\C=C\[C@H](C)[C@H](O)[C@@H](C)[C@@H](O)[C@@H](C)[C@H](OC(C)=O)[C@@H]1C	phage Ecoli inh 78.0, E coli growth-1 48.0, Tat export inh 77.7, AddAB inh 51.6 (no result: E coli growth-2) | AddAB confirm 58.7 | RecBCD counter 57.9 | bact viab count 62.1 | RecBCD conf 80.5 | Ecoli viability 88.6 | AddAB phage OD 102.0
CC[C@H]1OC(=O)[C@H](C)[C@@H](O[C@H]2C[C@@](C)(OC)[C@@H](O)[C@H](C)O2)[C@H](C)[C@@H](O[C@@H]2O[C@H](C)C[C@H](N(C)C)[C@H]2O)[C@](C)(OC)C[C@@H](C)C(=O)[C@H](C)[C@@H](O)[C@]1(C)O	phage Ecoli inh 14.5, E coli growth-1 17.2, Tat export inh 58.4, AddAB inh 21.6 (no result: E coli growth-2) | AddAB confirm 52.0 | RecBCD counter 25.0 | bact viab count 27.8 | RecBCD conf 29.2 | Ecoli viability 30.1 | AddAB phage OD 40.4
COc1cccc(-n2c(SCc3cc(=O)oc4cc(O)c(O)cc34)nc3ccccc3c2=O)c1	phage Ecoli inh 17.8, E coli growth-1 16.1, AddAB inh 21.0 | AddAB confirm 13.1 | RecBCD counter 15.2 | bact viab count inactive | RecBCD conf inactive | Ecoli viability inactive | AddAB phage OD inactive
S=C(Nc1ccc(Oc2ccc(NC(=S)NC3CCCCC3)cc2)cc1)NC1CCCCC1	none
COc1ccc(C2C=CCN(C(=O)c3ccccc3)CC(=O)N2Cc2ccc(F)cc2)cc1 (stereo not given)	none (no result: phage Ecoli inh, E coli growth-1, Tat export inh, AddAB inh)
O=C(Nc1cccnc1)c1ccc([N+](=O)[O-])s1	phage Ecoli inh 16.9, E coli growth-1 69.4, AddAB inh 99.4, E coli growth-2 0.07 | AddAB confirm 99.9 | RecBCD counter 18.2 | bact viab count 47.2 | RecBCD conf inactive | Ecoli viability inactive | AddAB phage OD 86.1
NC1=NCC(CC2CCCCC2)N1CCc1cc(C(F)(F)F)cc(C(F)(F)F)c1 (stereo not given)	none (no result: phage Ecoli inh, E coli growth-1, Tat export inh, AddAB inh)
NC(Cn1cncn1)=NNC(=O)c1ccc(Cl)cc1Cl	none (no result: phage Ecoli inh, E coli growth-1, Tat export inh, AddAB inh)
CCc1nnc(NS(=O)(=O)c2ccc(N=Cc3c(C)[nH]n(-c4cccc(Cl)c4)c3=O)cc2)s1	phage Ecoli inh 11.2, E coli growth-1 15.8, AddAB inh 23.7 | AddAB confirm inactive | RecBCD counter 4.8 | bact viab count inactive | RecBCD conf inactive | Ecoli viability inactive | AddAB phage OD 31.2
C#CCOCCOCCOCCNc1nc(N2CCOCC2)nc(N2CCN(C(=O)C(CCCCN)n3cc(C(N)C(C)CC)nn3)CC2)n1 (stereo not given)	none (no result: phage Ecoli inh, E coli growth-1, Tat export inh, AddAB inh)
CCCCC(=O)NC(c1ccc(N(CC)CC)cc1)c1ccc2cccnc2c1O (stereo not given)	phage Ecoli inh 18.6, E coli growth-1 16.9, AddAB inh 20.1 (no result: E coli growth-2) | AddAB confirm 23.6 | RecBCD counter 17.2 | bact viab count inactive | RecBCD conf 12.3 | Ecoli viability inactive | AddAB phage OD inactive
COC(=O)c1c(NC(=O)c2ccc([N+](=O)[O-])o2)sc2c1CCN(C(C)C)C2	phage Ecoli inh 30.7, E coli growth-1 100.1, AddAB inh 101.4 (no result: E coli growth-2) | AddAB confirm 98.4 | RecBCD counter 98.4 | bact viab count 99.2 | RecBCD conf 100.2 | Ecoli viability 101.5 | AddAB phage OD 102.3
CCOc1ccc(NC(=O)Cn2cc(C(=O)c3ccco3)c3ccccc32)cc1	phage Ecoli inh 12.2, E coli growth-1 13.5, AddAB inh 12.7 | AddAB confirm inactive | RecBCD counter 9.7 | bact viab count inactive | RecBCD conf inactive | Ecoli viability inactive | AddAB phage OD inactive
O=c1cc2oc3cc(O)c(O)cc3c(-c3ccccc3[N+](=O)[O-])c-2cc1O	phage Ecoli inh 11.2, E coli growth-1 12.5, AddAB inh 12.6 | AddAB confirm inactive | RecBCD counter 11.6 | bact viab count inactive | RecBCD conf inactive | Ecoli viability inactive | AddAB phage OD inactive
CCn1cc(C(=O)O)c(=O)c2ccc(C)nc21	phage Ecoli inh 82.0, E coli growth-1 82.3, AddAB inh 98.0, E coli growth-2 0.063 | AddAB confirm 94.1 | RecBCD counter 32.5 | bact viab count 90.2 | RecBCD conf 45.2 | Ecoli viability 78.3 | AddAB phage OD 99.5
Cc1cc([N+](=O)[O-])ccc1-c1ccc(C2Nc3ccccc3C(=O)N2O)o1 (stereo not given)	phage Ecoli inh 24, E coli growth-1 27, AddAB inh 31 | AddAB confirm 22 | RecBCD counter 24 | bact viab count inactive | RecBCD conf 18 | Ecoli viability 21 | AddAB phage OD inactive
C=CCn1c(CNc2ccccc2)nnc1SCC(=O)NN=Cc1ccc(O)cc1O	none (no result: phage Ecoli inh, E coli growth-1, Tat export inh, AddAB inh)
Cc1cn(C2CC(O)C(O)C(CO)O2)c(=O)[nH]c1=O (stereo not given)	none (no result: E coli growth-1, Tat export inh, AddAB inh, E coli growth-2)
